Compound activity from PubChem BioAssay.
Hits are enriched below; roughly 6.6% of the tested compounds scored in any of these assays.
GDH-TPI inh = GDH-TPI coupling enzyme inhibitors, primary screen, artefact control for M. tuberculosis FBA inhibitor project, biochemical, absorbance, full deck. inhibition, % at 4.8 µM. hit rate 1.2% among 360,000. GDH-TPI coupled enzyme counterscreen, NADH absorbance. AID 588335, 2011; in the data active means inhibition above about 30%
Mtb FBA inh = Mtb FBA enzyme inhibitors, primary screen, biochemical, fluorescence, strain H37Rv. Fructose-bisphosphate aldolase (Mycobacterium tuberculosis (strain ATCC 25618 / H37Rv)), …. purified M. tuberculosis FBA, fluorescence read-out. inhibition, % at 1 µM. hit rate 2.3% among 360,000. AID 588726, 2011; in the data active means inhibition above about 27%
BoNT F protease = BoNT/F light chain protease inhibitors, primary screen, biochemical, flow cytometry, MLPCN library. inhibition, % at 10 µM. AID 588497, 2011. hit rate 0.22% among 360,000. Multiplex microsphere protease cleavage assay; in the data active means inhibition above about 35%, passing the limit was not always enough; inconclusive means no clear call, values can overlap the other calls
BoNT A protease = BoNT/A light chain protease inhibitors, primary screen, biochemical, flow cytometry, MLPCN library. Botulinum neurotoxin type A light chain protease (Clostridium botulinum A str. ATCC 3502). multiplex microsphere protease substrate cleavage. inhibition, % at 10 µM. hit rate 0.17% among 360,000. AID 588499, 2011
Bead autofluor = compound fluorescence in toxin protease inhibitor counterscreen; compound autofluorescence counterscreen, microsphere flow cytometry; hits give high values; hit rate 3.1% among 360,000; fluorescence intensity (concentration not given with the values); in the data active means fluorescence intensity above about 16000; inconclusive means no clear call, values can overlap the other calls
Anthrax LF inh2 = Bacillus anthracis LF protease inhibitors, primary screen, biochemical, multiplex microsphere, MLPCN library; Lethal factor (Bacillus anthracis), P15917; multiplex microsphere protease cleavage assay; inhibition, % at 10 µM; hit rate 0.12% among 360,000
Target sequence (P15917 whole entry, looked up): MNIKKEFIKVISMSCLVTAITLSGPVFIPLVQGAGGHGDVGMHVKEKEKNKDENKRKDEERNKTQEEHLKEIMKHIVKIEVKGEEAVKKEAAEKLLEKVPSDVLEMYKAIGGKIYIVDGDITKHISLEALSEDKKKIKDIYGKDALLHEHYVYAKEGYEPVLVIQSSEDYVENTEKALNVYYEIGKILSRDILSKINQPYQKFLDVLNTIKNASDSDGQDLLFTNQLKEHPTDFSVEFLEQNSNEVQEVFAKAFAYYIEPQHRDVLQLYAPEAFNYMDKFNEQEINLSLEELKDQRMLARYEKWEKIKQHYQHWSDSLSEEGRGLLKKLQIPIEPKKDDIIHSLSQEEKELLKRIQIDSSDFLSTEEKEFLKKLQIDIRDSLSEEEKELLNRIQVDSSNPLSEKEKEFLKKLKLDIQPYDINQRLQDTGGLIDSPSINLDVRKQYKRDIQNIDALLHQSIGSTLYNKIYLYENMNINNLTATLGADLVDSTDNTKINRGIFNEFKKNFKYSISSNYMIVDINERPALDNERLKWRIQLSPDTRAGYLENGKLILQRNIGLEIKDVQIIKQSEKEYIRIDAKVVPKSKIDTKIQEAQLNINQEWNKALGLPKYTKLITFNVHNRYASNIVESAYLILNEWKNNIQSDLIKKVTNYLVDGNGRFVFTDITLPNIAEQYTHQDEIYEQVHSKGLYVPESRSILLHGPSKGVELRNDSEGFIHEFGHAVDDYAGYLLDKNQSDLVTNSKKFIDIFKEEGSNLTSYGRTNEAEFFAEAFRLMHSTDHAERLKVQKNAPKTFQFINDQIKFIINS
Hits are given with their value; i = inactive; ? = inconclusive; nt = no result given; + = active, no number. Unless noted, no stated cut-off is given here; in the data, active means inhibition above about 30%; inconclusive means no clear call, values can overlap the other calls; inactive means below that.

SMILES | GDH-TPI inh | Mtb FBA inh | BoNT F protease | BoNT A protease | Bead autofluor | Anthrax LF inh2
Clc1cccc(N2CCN(c3ncnc4nc[nH]c34)CC2)c1 | i | i | i | i | i | i
CCCOc1ccccc1C1NC(=O)NC(C)=C1C(=O)OCCOCC (stereo unspecified) | i | i | i | i | i | i
CS(=O)(=O)Cc1cccc(C(=O)NC2CCSc3ccccc32)c1 (stereo unspecified) | i | i | i | i | i | i
CC(C)CN(CC(C)C)c1nc(N)c(C#N)c(CC#N)c1C#N | i | i | i | i | i | i
O=C(O)C1CCCN1S(=O)(=O)c1ccccc1 (stereo unspecified) | i | i | i | i | 20858 | i
CN(C)/C=C/c1onc(-c2ccccc2Cl)c1C#N | 43 | i | i | i | i | i
COC(=O)CNC(=O)c1c(-c2ccccc2Cl)noc1C | i | i | i | i | i | i
COc1ccc(C(=O)N(CCCO)C(C)C(=O)NC2CCCCC2)cc1OC (stereo unspecified) | i | i | i | ? | 21753 | i
COc1ccc(CN(C(=O)c2snc(C(N)=O)c2N)C(CC(C)C)C(=O)NC2CCCCC2)cc1 (stereo unspecified) | i | i | i | i | i | i
COc1cccc(CNC(=O)CSc2nc(=O)n(Cc3ccncc3)c3c2CCC3)c1 | i | i | nt | nt | nt | nt
COC(=O)Cc1c(C)c2cc(Cl)c(OC(=O)c3ccco3)cc2oc1=O | i | + | i | i | i | i
Cc1cccc(Cn2nnc3c2C(=O)c2ccccc2C3=O)c1 | i | i | i | i | 16137 | i
COC(=O)c1ccc(S(=O)(=O)NCCSc2nnc3c4ccccc4n(C)c3n2)cc1 | i | i | i | ? | 23909 | i
O=C(N/N=C/c1cccs1)c1cccc(NC(=O)c2ccccc2Cl)c1 | i | i | i | i | i | i
O=C(Nc1nc2cc3c(cc2s1)OCCO3)c1ccco1 | 34.7 | i | i | i | i | i
CC(C)c1ccc(C2N3CC4([N+](=O)[O-])CN2CC([N+](=O)[O-])(C3)C4(C)C)cc1 (stereo unspecified) | i | i | i | i | i | i
Cc1nn(-c2ccccc2)c2nc(N)c(C(N)=O)cc12 | i | 71.1 | i | i | i | i
Nc1ccn([C@@H]2O[C@H](C(=O)N[C@H](CO)Cc3ccccc3)[C@@H](O)[C@H]2O)c(=O)n1 | nt | i | i | i | i | i
Cc1onc(-c2ccccc2)c1C(=O)NNC(=S)NC(=O)c1ccc(Cl)cc1Cl | i | i | i | i | i | i
Cc1sc(NC(=O)C2CC=CCC2C(=O)O)c(C(=O)OC(C)C)c1C (stereo unspecified) | i | i | i | i | i | i
COc1ccc2nc(NC(=O)CSc3nnc4n3C(C)(C)Cc3ccccc3-4)sc2c1 | i | i | i | i | 16715 | i
O=C1/C(=C/c2cccnc2)SC(=S)N1NS(=O)(=O)c1ccccc1 | 34 | i | i | i | i | i
COc1cccc2cc(C(=O)NCc3ccccn3)c(=O)oc12 | i | i | i | i | i | i
Cc1onc(-c2ccccc2)c1C(=O)Oc1cccnc1 | i | i | i | i | 21663 | i
Cc1ccc(C)c(NC(=O)CSc2nnc([C@@H](N)Cc3ccccc3)o2)c1 | i | i | i | i | 24097 | i
SMILES | GDH-TPI inh | Mtb FBA inh | BoNT F protease | BoNT A protease | Bead autofluor | Anthrax LF inh2
Cc1cc(Cl)c(S(=O)(=O)N2CCCC2)cc1OCC(=O)NC1CCCCC1 | i | i | i | ? | 20066 | i
O=C(N/N=C/c1ccc([N+](=O)[O-])cc1)c1ccc2nc[nH]c2c1 | 37.4 | i | i | i | i | i
N#C/C(=C\c1ccc(F)cc1)C(=O)Nc1ccccn1 | i | i | i | i | i | i
COc1ccc(N2CC(C(=O)N(C)CC(=O)Nc3ccc(Cl)c(C(F)(F)F)c3)CC2=O)c(OC)c1 (stereo unspecified) | i | i | i | i | i | i
O=C(NCC12CC3CC(CC(C3)C1)C2)c1nc2ncccn2n1 | i | i | i | i | 19103 | i
CN(C(=O)c1ccccn1)c1nnc(-c2cnccn2)s1 | i | i | i | i | i | i
Nc1ccnn1C1CCNCC1 | i | i | i | i | 19137 | i
Cc1ccc(-c2csc3ncnc(SCC(=O)c4ccc5c(c4)OCCO5)c23)cc1 | i | i | i | ? | 19619 | i
CCN(CC)C(=O)COn1c(SCC(=O)N(CC)CC)nc2ccccc2c1=O | i | i | i | i | 19592 | i
COc1cc(/C=C2\SC(=S)N(N3CCOCC3)C2=O)ccc1O | i | i | i | i | i | i
COC(=O)C1=CNC=C(C(=O)OC)C1c1ccc(C(=O)OC)cc1 | i | 115 | i | i | ? | i
Cc1ccsc1/C=N/NC(=O)c1cc(-c2ccncc2)nc2ccccc12 | 43 | i | i | i | i | i
CC(C)Cn1c(N)c(C(=O)CSc2nnc(-c3ccco3)n2C)c(=O)n(C)c1=O | i | i | i | i | i | i
Cc1ccc2nc(-c3cccc(SC4CCCCC4)c3)c(NC3CCCCC3)n2c1 | i | i | i | i | i | i
Nc1ccc(C(=O)Nc2ccc3nc(-c4cccnc4)[nH]c3c2)cc1 | 37 | i | i | i | i | i
CC(=O)Oc1cc2oc(=O)cc(C)c2cc1Cl | i | + | i | i | i | i
CC1(C)CN=C(N(Cc2ccccc2)C(=O)Nc2ccccc2)S1 | i | i | i | i | i | i
CCNC(=O)C(C)Oc1ccc(Cl)cc1Cl (stereo unspecified) | i | i | i | i | i | i
CC(=O)Nc1nc2cc3c(cc2s1)OCO3 | i | i | i | i | i | i
Cc1ccc(-c2nnn(Cc3nc4ccccc4s3)n2)cc1 | i | i | i | i | 21007 | i
CCC1(CC)C(=O)NC(=O)NC1=NCCc1c[nH]c2ccccc12 | i | i | i | i | 21453 | i
CC(C)(C)c1csc(N(CCC#N)CCC#N)n1 | i | i | i | i | 16153 | i
CN(C)CCCNCCCNC(=O)/C(=N\O)c1ccccn1 | i | i | i | ? | 22814 | i
Cc1csc(CNc2ncnc3ccc(-c4cccc(Cl)c4)cc23)c1 | i | i | i | i | i | i
COc1cccc(Cn2c(N)c(C#N)c3nc4ccccc4nc32)c1OC | i | i | i | i | i | i
O=C(NCc1ccc(F)cc1)c1cccc2c1C(=O)c1ccc(N3CCC(N4CCCCC4)CC3)cc1S2(=O)=O | i | i | i | i | i | i
COc1cccc2sc(Nc3nc(-c4cc5ccccc5oc4=O)cs3)nc12 | i | i | i | i | i | i
COC(=O)Nc1ccc(S(=O)(=O)N2c3ccccc3CCC2C)cc1 (stereo unspecified) | i | i | i | i | i | i
Cc1c(C(=O)N2CCN(c3ncccn3)CC2)oc2ccc(Cl)cc12 | i | i | i | i | i | i
